Assay results published in PubChem BioAssay (NCI).
“And” between values parts separate entries of the source, which are not always exact repeats. Equal entries are not always repeated. This is part of a sample that, as a whole, favours compounds with a hit. Of some 83,000 tested, about 20% had one in any assay.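 In brief: 96-well plates, 48 h treatment, single concentration, percent growth endpoint.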 A number with no mark means an inactive call. The source made the active and inactive calls. The calls were made as follows: active = growth percent below 10; inactive = the rest.

Test system: MDA-MB-468 breast
Test: NCI-60 one-dose screen, 48 h (100 = growth as untreated, 0 = no growth, -100 = all killed)
Settings: 10 µM unless noted

SMILES | growth
CSC1=Nc2c(c(C)c(-c3ccccc3)n2CCCC(=O)O)C2=NC(=O)C[C@H](C)N12 | 83.7%
CN1CCN(Cc2ccc(NC(=O)c3[nH]ncc3Nc3ccnc4ccnn34)cc2)CC1 | 65.6%
Nc1cc(-c2nc3sccn3c2-c2ccnc(NCCCNS(=O)(=O)c3ccc(F)cc3)n2)ccc1F | 41.7%
Oc1ccc(CSc2nnc(-c3ccncc3)o2)c2cccnc12 | 11.9%
CCOP(=O)(NC(c1ccccc1)c1ccccc1)OCC | 104%
COc1cc(/C(C)=C(\c2ccc(Cl)cc2)c2ccc(OCCN3CCCC3)cc2)ccc1F | 57.3%
CC1=C2C(=C[C@@](C)(CO)[C@@H]2OC(=O)N(C)CCN(C)C(=O)OC(C)(C)C)C(=O)[C@](C)(O)C12CC2 | -10.1% (active)
O=C1c2ccccc2C(=Cc2ccccc2)c2ccccc21 | -7.09% (active)
N#C/C(=C\c1ccccn1)c1nc2cc(Cl)ccc2s1 | 55.5%
CCN1C(=O)N(CC)C2C1N=C(SCc1ccc(Cl)cc1)N2/N=C/C=C/c1ccccc1OC (centres undefined) | 40.5%
COc1cc2c(c(OC)c1OC)CCC(c1cccc(C(=O)Nc3ccc([N+](=O)[O-])cc3)c1)O2 (centres undefined) | 38.2%
CCCCCCCC12Cc3ccccc3C1=Nc1c(c3ccccc3n1C)C2=O (centres undefined) | 97.3%
CCN1CCN(c2cc(C(=O)Nc3cccc(Nc4ccc5c(OC)cccc5n4)c3)cc(C(F)(F)F)c2)CC1 | 23.8%
C#CC(O)c1ccccc1 (centres undefined) | 110%
C=CCn1c(SCC(=O)c2ccc(OC)cc2)nnc1-c1ccc(OC)cc1 | 90.6%
N=C(N)c1ccc(-c2ccc(-c3cncc4ccccc34)s2)s1 | -72% (active)
COc1cccc(C2C3=C(COC3=O)N(CCO)c3cc(OC)ccc32)c1 (centres undefined) | -13.2% (active)
Cc1cc(NC(=O)CNc2nc(Oc3ccc(F)cc3)nc(-c3ccc(F)cc3)n2)ccc1Cl | 92.5%
O=C(/C=C/C12c3ccccc3C(c3ccccc31)C1C(=O)N(c3ccc(Cl)cc3)C(=O)C12)c1ccccn1 (centres undefined) | -9.41% (active)
COC(=O)CCC/C=C\C[C@H]1C=CC(=O)/C1=C/C[C@@H](O)C/C=C\CC(F)(F)F | -6.29% (active)
Clc1ccc(Nc2ccnc(N3CCN(c4ccnc5cc(Cl)ccc45)CC3)n2)cc1 | 39.4%

SMILES | growth
CN1CCN(CCCOc2cccc3nc(Nc4ccc(Cl)c(F)c4)ccc23)CC1 | 33.2%
COc1ccc2nc(NC(=O)c3cccnc3Nc3cc(OC)c(OC)c(OC)c3)sc2c1 | 60.3%
CN(C)c1ccc(-c2ccc(-c3ccc(C(=N)N)cn3)o2)cc1 | -64.4% (active)
COc1cc(CN2CCO[C@H](COc3cccc(F)c3)C2)ccc1Cl | 11.4%
NC(Cc1c[nH]c2ccccc12)C(=O)O (centres undefined) | 110% and 112%
Cc1cccc(N2C(=O)/C(=C/C(Cl)=C/c3ccc([N+](=O)[O-])cc3)SC2=S)c1C | 11.6%
O=c1ccn(C2OC(F)(CO)C(O)C2F)c(=O)[nH]1 (centres undefined) | 126%
Cc1ccc(C(=O)NCCNc2nccc(-c3c(-c4cccc(F)c4)nc4sccn34)n2)cc1 | 38.7%
COC(=O)CCCNC(=O)C(=O)c1c(O)c(O)c(C(C)C)c2cc(C)c(-c3c(C)cc4c(C(C)C)c(O)c(O)c(C(=O)C(=O)NCCCC(=O)OC)c4c3O)c(O)c12 | -1.3% (active)
C=C1C(=O)O[C@H]2[C@H]1CC/C(COC(=O)c1cc3ccccc3o1)=C\CC[C@@]1(C)O[C@@H]21 | -71.2% (active)
CC(=O)N(O)CCCCCNC(=O)CCC(=O)N(O)CCCCCNC(=O)CCC(=O)N(O)CCCCCN(CCCCCCCCCC[P+](c1ccccc1)(c1ccccc1)c1ccccc1)CCCCCCCCCC[P+](c1ccccc1)(c1ccccc1)c1ccccc1 | -42.6% (active)
CCOC(=O)Oc1c(OC)cc(C(=O)c2ccc(OC)c(O)c2OC)cc1OC | 19.8%
O=C(Nc1cccc([N+](=O)[O-])c1)c1ccc2ccccc2c1O | 52.4%
O=C(O)C(Cc1ccccc1)C(=O)O | 82.4%
O=c1oc2ccc(Cl)cc2c(=O)n1-c1ccc(Cl)cc1F | 2.01% (active)
COc1ccc(-c2ccnc3c(C#N)c(Nc4ccccc4)nn23)cc1OC | 79.4%
CN(C)c1ccc(S(=O)(=O)O)cc1 | 106%
CC(=O)OCC1OC(OC(C)=O)C(OC(C)=O)C(OC(C)=O)C1OC(C)=O (centres undefined) | 95.5% and 108%
Fc1ccc2[nH]cc(-c3nc(-c4ccsc4)cs3)c2c1 | 69.6%
Cc1nn(-c2ccccc2)c(Cl)c1/C=N\N=c1/sc2ccccc2n1C | 113%
Nc1nc(Nc2ccccc2SSc2ccccc2Nc2nc(N)nc(-c3ccc4ccccc4c3)n2)nc(-c2ccc3ccccc3c2)n1 | 103%

SMILES | growth
Cc1ccc(Cc2cnc(NC(=O)/C=C/c3cccc(C)c3)s2)cc1 | 1.34% (active)
C=C(C=O)[C@@H]1CC=C(C=O)CC1 | 20.2%
O=C(Nc1cccc(C2=NCCN2)c1)c1ccc(N=Nc2ccc(C(=O)Nc3cccc(C4=NCCN4)c3)cc2)cc1 | 6.96% (active)
N#CC1=C(N)Oc2ccc3ccccc3c2C1c1ccccc1Cl (centres undefined) | 31.1%
CC(=O)OC(C(=O)O)c1ccccc1 (centres undefined) | 104%
O=C(/C=C\c1ccc2c(c1)OCO2)/C=C/c1ccc2c(c1)OCO2 | 20.3%
NNC(=O)C1CC2c3ccccc3C1c1ccccc12 (centres undefined) | 112%
COc1cc(C=C2C(=O)N(C)C(=O)N(C)C2=O)cc(CN2CCCCC2)c1O | 104%
CN([O-])c1nc(N(C)[O-])nc(N2CCOCC2)n1.CN([O-])c1nc(N(C)[OH2+])nc(N2CCOCC2)n1.[Fe+3] | -52.3% [100 µM] (active)
CN1C(=S)N(C)C2C1NN=C1SC(c3ccccc3)=CC(=O)N12 (centres undefined) | 62.9%
O=C(NCCCl)Nc1ncccc1OCc1ccccc1 | 104%
CCOC(=O)CNC1=C(Cl)C(=O)N(Cc2ccc(Cl)cc2)C1=O | 105%
COC(=O)[C@@H](OC)[C@@H]1Cc2cc3cc(OC4CC(OC5CC(O)C(O)C(C)O5)C(O)C(C)O4)c(C)c(O)c3c(O)c2C(=O)[C@H]1OC1CC(OC2CC(OC3CC(C)(O)C(O)C(C)O3)C(O)C(C)O2)C(O)C(C)O1 (some centres undefined) | -45.6% (active)
COc1ccc(-c2nc(SCCC(C)C)nc(Nc3ccc(C(=O)O)cc3)c2C#N)cc1 | 105%
CCNc1nc2c(cnn2C)c(=O)[nH]1 | 97.4%
CCC(=O)N1C/C(=C/c2ccc(OC)cc2)C(=O)/C(=C/c2ccc(OC)cc2)C1 | -25.6% (active)
CN(C)CCn1c(=O)c2ccccc2n2nc3ccccc3c12 | 105%
CC(C)C[C@H](C(=O)O)N(C)C(=O)[C@@H]1CCCN1C(=O)[C@H](C)OC(=O)[C@H](CCC(N)=O)NC(=O)[C@@H]1CCC(=O)N1 | 107%
Fc1ccc(Cc2ccc(F)cc2)cc1 | 104%
CCN(CC)CCCNc1ccc(Nc2ccc(OC)cc2)cc1 | 78.8%
OC(CN1CCCC2CCCCC21)c1cc2ccccc2c2ccccc12 (centres undefined) | -24.4% (active)

SMILES | growth
Cc1ccc(C(C)C)c(OCC(=O)O)c1 | 98.9%
COc1cccc(C=Nc2cc(C(C)C)c(O)cc2C)c1O | 95%
CCOC(=O)C(=Cc1cccc(Cl)c1)C(=O)OCC | 37.9%
O=c1c(CNc2ccc(S(=O)(=O)Nc3nccs3)cc2)coc2ccccc12 | 92.9%
O=C(NCc1ncc[nH]1)c1ccc(-c2nc3ccc4[nH]ncc4c3c3c2CCCC3)cc1 | -47.1% (active)
COc1ccc(C(=O)/C=C/c2cc(-c3cc(OC)c(OC)c(OC)c3)n[nH]2)cc1 | -66.1% (active)
CCCCN(CCCC)C(=N)c1ccnc2ccccc12 | 117%
O=C1c2c(O)cc(O)cc2OC(c2ccc(O)c(O)c2)C1O (centres undefined) | 112%
Cc1c2cnccc2c(C)c2c1c1cc(C3OCCCO3)ccc1n2C | -34% (active)
Brc1ccc([I+]c2ccc(Br)cc2)cc1 | 21.6%
COC(=O)c1nc(=S)[nH]c(C(=O)OC)c1C(=O)c1ccc(OC)cc1 | 94.7%
CCCCn1cnc2c(Sc3c([N+](=O)[O-])ncn3C)nc(N)nc21 | 96.9%
c1ccc2c(-c3nc(-c4c[nH]c5ncccc45)cs3)c[nH]c2c1 | 108%
COCCNc1ccc2ncc(C#Cc3cncc(C(=O)Nc4ccc(CN5CCN(C)CC5)c(C(F)(F)F)c4)c3)n2n1 | -59.9% (active)
CC(C)(C)n1cc(-c2ccnc(NCCCNS(=O)(=O)c3ccc(F)cc3)c2)c(-c2cccc(F)c2)n1 | 53.2%
Cc1cccc2c3c(sc12)C(c1ccc(F)cc1)C(C#N)=C(/N=C/c1ccc(Cl)cc1)O3 (centres undefined) | 36.2%
Cc1cc(Nc2nc(-c3cccnc3)nc3ccccc23)n[nH]1 | 26.8%
Cc1ccc(C(=O)CSc2nc(-c3ccc(Br)cc3)c(C#N)c(=O)[nH]2)cc1 | 92.2%
C#C[C@]1(O)CC[C@H]2[C@@H]3CC=C4c5sc(-c6ccccn6)nc5CC[C@]4(C)[C@H]3CC[C@@]21C | 89.2%
COc1ccccc1/C=C(/C(=O)c1ccccc1)c1ccccc1 | 101%
Cc1ccc2c(/C=C/C(=O)c3cc(CN4CCOCC4)c(O)c4nc(C)ccc34)cc(CN3CCOCC3)c(O)c2n1 | -40.4% (active)
